Reference: PubChem BioAssay (Tox21)
Records with an inconclusive call do not appear. Active and inactive are the calls of the source. Unless noted, calls follow the shape of the full dose curve.

Key:
[1] = Nuclear factor erythroid 2-related factor 2/antioxidant responsive element (Nrf2/ARE) small molecule agonists: qHTS cell viability counter screen in human keratinocytes (AID 1919968; active = well fitted curve in the direction sought with a large enough effect in the repeat runs; an effect the other way counts as inactive or inconclusive; also: nearly all actives have a fitted effect of over 55% in size)
In short: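 KeratinoSens cells (HaCaT keratinocytes stably carrying an ARE-luciferase reporter) were seeded at 1,500 cells/well and rested 5 h at 37 C/5% CO2. They were then exposed to compounds in DMSO for 23 h. Viability was read by CellTiter-Fluor fluorescence after 1 h.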

[2] = Nuclear factor erythroid 2-related factor 2/antioxidant responsive element (Nrf2/ARE) small molecule agonists: luciferase reporter gene qHTS assay in human keratinocytes (AID 1919969); also: nearly all actives have a fitted effect of over 35% in size
[3] = biological target: Gonadotropin-releasing hormone receptor (Homo sapiens) (UniProt P30968); assay: Human gonadotropin-releasing hormone receptor (GnRHR) small molecule agonists, calcium flux assay in GnRHR-HEK293 cells (AID 1920063); also: nearly all actives have a fitted effect of over 35% in size
Sequence of Gonadotropin-releasing hormone receptor (Homo sapiens) (P30968 whole entry, looked up): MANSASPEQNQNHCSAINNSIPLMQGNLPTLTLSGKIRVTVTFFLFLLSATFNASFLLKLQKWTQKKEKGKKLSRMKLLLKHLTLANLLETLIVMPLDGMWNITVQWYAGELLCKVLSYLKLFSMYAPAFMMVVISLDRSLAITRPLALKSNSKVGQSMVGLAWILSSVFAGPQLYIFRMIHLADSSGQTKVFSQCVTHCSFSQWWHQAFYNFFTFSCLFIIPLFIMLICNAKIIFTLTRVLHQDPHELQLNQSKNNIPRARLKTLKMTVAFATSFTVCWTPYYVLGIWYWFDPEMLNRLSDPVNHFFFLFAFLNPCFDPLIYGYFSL
In short: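 HEK293 cells stably expressing human GnRHR were plated 18 h at 37 °C, loaded with calcium dye 1 h at 37 °C, then given compound in agonist mode; fluorescence (Ex/Em 480/540) read kinetically for 3 min at 1 s intervals.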

[4] = biological target: KiSS-1 receptor (Homo sapiens) (UniProt Q969F8); assay: Human kisspeptin (KISS1R) small molecule agonists, calcium flux assay in KISS1R-HEK293 cells (AID 1920064; active = well fitted curve in the direction sought with a large enough effect in the repeat runs; an effect the other way counts as inactive or inconclusive)
Sequence of KiSS-1 receptor (Homo sapiens) (Q969F8 whole entry, looked up): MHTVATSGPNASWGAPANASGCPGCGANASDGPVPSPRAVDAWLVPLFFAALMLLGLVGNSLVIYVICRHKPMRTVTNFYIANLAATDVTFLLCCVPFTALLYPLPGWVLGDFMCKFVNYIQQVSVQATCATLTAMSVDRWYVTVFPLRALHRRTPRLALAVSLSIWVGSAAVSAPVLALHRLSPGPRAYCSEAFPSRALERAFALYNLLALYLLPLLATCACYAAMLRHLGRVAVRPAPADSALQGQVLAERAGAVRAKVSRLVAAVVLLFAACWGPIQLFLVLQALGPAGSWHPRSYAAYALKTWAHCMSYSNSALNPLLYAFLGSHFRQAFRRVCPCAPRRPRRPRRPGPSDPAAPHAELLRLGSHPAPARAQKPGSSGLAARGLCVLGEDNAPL
In short: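 HEK293 cells stably expressing human KISS1R were plated 18 h at 37 °C, loaded with calcium dye for 1 h at 37 °C, then given compound by pin tool. Fluorescence (Ex/Em 480/540) was read kinetically for 3 min.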

[5] = G protein-coupled receptor (GPCR) small molecule agonists, calcium flux assay: HEK293 wild type cell line counter screen (AID 1920065)
In short: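 Cells were plated and cultured 18 h at 37 C/5% CO2, then loaded with calcium dye for 1 h at 37 C. Compounds in DMSO were pin-transferred in agonist mode, and fluorescence (Ex/Em 480/540) was read kinetically for 3 min at 1 s intervals.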

[6] = p53 small molecule agonists, cell-based qHTS assay with human liver microsomes (AID 1963577);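 also: p53 response element beta-lactamase reporter cells with liver microsomes plus NADPH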
In short: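 p53RE-bla cells; 5 h settle, 37 C/5% CO2; cpd + HLM 0.5 mg/mL + NADPH 0.5 mg/mL (final); 16 h 37 C; LiveBLAzer 2 h RT dark; fluorescence readout.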

[7] = p53 small molecule agonists, cell-based qHTS assay with rat liver microsomes (AID 1963578)
In short: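 Rat liver microsome activation: microsomes 0.5 mg/mL, NADPH 0.5 mg/mL final; p53RE-bla cells, 16 h 37 C; LiveBLAzer readout, 2 h RT dark.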

[8] = p53 small molecule agonists, cell-based qHTS assay with human liver microsomes: qHTS cell viability counter screen (AID 1963579); also: nearly all actives have a fitted effect of over 45% in size
In short: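 Luminescent CellTiter-Glo read-out, 30 min at room temperature, gauged cytotoxicity in p53RE-bla cells exposed 16 h at 37 C to DMSO-dissolved compounds with metabolic activation by human liver microsomes and NADPH, each 0.5 mg/mL final.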

[9] = p53 small molecule agonists, cell-based qHTS assay with rat liver microsomes: qHTS cell viability counter screen (AID 1963580); also: nearly all actives have a fitted effect of over 45% in size
In short: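 Viability is assessed in parallel with the p53 reporter read: HCT-116 p53RE-bla cells receive compounds plus rat microsomes and NADPH (0.5 mg/mL final apiece), incubate 16 h at 37 C, and then CellTiter-Glo luminescence is recorded.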

[10] = p53 small molecule agonists, cell-based qHTS assay: qHTS cell viability counter screen (AID 1963581); also: nearly all actives have a fitted effect of over 45% in size
In short: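 p53RE-bla HCT-116 cells were exposed to compounds for 16 h at 37 C; after the beta-lactamase FRET read in the same wells, CellTiter-Glo was added and luminescence (intracellular ATP) read after 30 min at room temperature.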

[11] = p53 small molecule agonists, cell-based qHTS assay (AID 1963582; active = well fitted activation curve with a large enough effect in the signal ratio in the repeat runs, not every such curve was filed as active; the % refers to the signal ratio)
In short: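 p53RE-bla beta-lactamase reporter cells rested 5 h at 37 C/5% CO2, then received compounds in DMSO by pin transfer and were incubated 16 h at 37 C. LiveBLAzer B/G FRET substrate was loaded for 2 h at room temperature before fluorescence reading.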

[12] = cAMP Responsive Elements (CRE) small molecule agonists, cell-based qHTS assay (AID 1963590)
In short: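 CRE-bla HEK 293T cells in DMEM with 10% dialyzed FBS, NEAA, pyruvate and 25 mM HEPES were plated 18 h at 37 C/5% CO2, then exposed to compounds in DMSO for 3 h before LiveBLAzer B/G FRET substrate addition.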

[13] = cAMP Responsive Elements (CRE) small molecule antagonists, cell-based qHTS assay (AID 1963591; active = well fitted inhibition curve with a large enough effect in the signal ratio in the repeat runs, not every such curve was filed as active; the % refers to the signal ratio)
In short: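 CRE-bla HEK293T cells were plated 18 h at 37 °C/5% CO2, pinned with compound in DMSO, then stimulated with NKH477 at 0.25 uM final for 3 h. LiveBLAzer B/G FRET substrate was added and plates incubated 2 h at room temperature.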

[14] = biological target: Beta-2 adrenergic receptor (Homo sapiens) (UniProt P07550); assay: Adrenergic beta2 receptor (ADRB2) small molecule antagonists, cell-based qHTS assay (AID 1963592); also: series mostly up to about 92 µM; nearly all actives have a fitted effect of over 50% in size
Sequence of Beta-2 adrenergic receptor (Homo sapiens) (P07550 whole entry, looked up): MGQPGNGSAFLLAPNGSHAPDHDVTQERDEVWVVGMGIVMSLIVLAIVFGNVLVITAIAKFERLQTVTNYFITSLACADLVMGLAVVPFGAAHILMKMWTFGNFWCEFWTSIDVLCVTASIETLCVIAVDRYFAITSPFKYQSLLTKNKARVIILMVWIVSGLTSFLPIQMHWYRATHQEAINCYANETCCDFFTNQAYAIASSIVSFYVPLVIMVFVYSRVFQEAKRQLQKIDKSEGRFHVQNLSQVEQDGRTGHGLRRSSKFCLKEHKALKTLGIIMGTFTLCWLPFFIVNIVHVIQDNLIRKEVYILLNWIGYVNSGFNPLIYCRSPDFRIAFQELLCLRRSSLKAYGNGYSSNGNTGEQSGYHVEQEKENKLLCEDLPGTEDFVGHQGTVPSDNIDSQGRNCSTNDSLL
In short: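 Cells (CHO, stable ADRB2 overexpression) incubated 18-20hr at 37C; compounds added from DMSO; agonist mix (1nM isoproterenol, 100uM IBMX, 25uM Ro-20-1724) added; 0.5hr RT; d2-cAMP and anti-cAMP-cryptate added; 1hr RT; 665/615 nm read.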

[15] = biological target: Muscarinic acetylcholine receptor M1 (Homo sapiens) (UniProt P11229); assay: Cholinergic receptor muscarinic 1 (CHRM1) small molecule agonists, cell-based qHTS assay (AID 1963589); also: nearly all actives have a fitted effect of over 35% in size
Sequence of Muscarinic acetylcholine receptor M1 (Homo sapiens) (P11229 whole entry, looked up): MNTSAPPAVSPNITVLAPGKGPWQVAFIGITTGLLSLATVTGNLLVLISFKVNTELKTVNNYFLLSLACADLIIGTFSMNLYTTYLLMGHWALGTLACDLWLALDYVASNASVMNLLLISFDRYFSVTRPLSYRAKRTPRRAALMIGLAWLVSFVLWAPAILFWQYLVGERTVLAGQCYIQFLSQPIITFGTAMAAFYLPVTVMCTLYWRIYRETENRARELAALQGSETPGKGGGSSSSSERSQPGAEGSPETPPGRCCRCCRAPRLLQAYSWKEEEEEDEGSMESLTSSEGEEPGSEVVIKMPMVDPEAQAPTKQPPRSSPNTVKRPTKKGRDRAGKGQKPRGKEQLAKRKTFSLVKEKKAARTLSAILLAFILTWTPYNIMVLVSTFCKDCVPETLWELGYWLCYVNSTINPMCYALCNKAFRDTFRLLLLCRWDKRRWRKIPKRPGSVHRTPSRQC
In short: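 CHO cells stably expressing human CHRM1, seeded 18 h at 37 C/5% CO2, dye-loaded 1 h at 37 C, then given compound in agonist mode; intracellular calcium fluorescence read kinetically at 1 s intervals. Fifteen concentrations, three independent runs.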

[16] = biological target: D(2) dopamine receptor (Homo sapiens) (UniProt P14416); assay: Dopamine D2 receptor (DRD2) small molecule antagonists, cell-based qHTS assay (AID 1963595; active = well fitted inhibition curve with a large enough effect in the signal ratio in the repeat runs, with a control signal flat; the % refers to the signal ratio)
Sequence of D(2) dopamine receptor (Homo sapiens) (P14416 whole entry, looked up): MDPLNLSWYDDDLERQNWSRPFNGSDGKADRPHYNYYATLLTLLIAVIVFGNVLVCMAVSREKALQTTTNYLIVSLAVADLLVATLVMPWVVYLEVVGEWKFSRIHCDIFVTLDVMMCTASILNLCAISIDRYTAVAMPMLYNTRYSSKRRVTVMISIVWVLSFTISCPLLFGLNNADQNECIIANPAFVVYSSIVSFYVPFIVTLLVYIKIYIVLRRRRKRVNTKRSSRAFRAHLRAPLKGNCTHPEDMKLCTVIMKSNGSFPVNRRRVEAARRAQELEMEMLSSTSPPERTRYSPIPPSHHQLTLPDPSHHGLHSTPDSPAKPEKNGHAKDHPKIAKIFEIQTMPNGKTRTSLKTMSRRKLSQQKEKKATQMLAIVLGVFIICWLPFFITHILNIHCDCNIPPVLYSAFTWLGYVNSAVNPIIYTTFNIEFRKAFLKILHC
In short: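 Readout: HTRF cAMP, cAMP-d2 competing with cellular cAMP for anti-cAMP cryptate, read after 1 h. Cells: DRD2-HEK293. Conditions: 0.1 mM Ro20-1724, 12 nM quinpirole, 200 nM NKH477, 30 min RT.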

[17] = biological target: Beta-2 adrenergic receptor (Homo sapiens) (UniProt P07550); assay: Adrenergic beta2 receptor (ADRB2) small molecule agonists, cell-based qHTS assay (AID 1963593);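 also: CHO cells stably overexpressing human ADRB2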
In short: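 CHO cells stably over-expressing ADRB2 were plated overnight at 37C, then dosed with compounds plus a stimulation mix containing 100uM IBMX and 25uM Ro-20-1724 for 0.5hr at room temperature. cAMP was measured by HTRF competition, 1hr.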

[18] = biological target: D(2) dopamine receptor (Homo sapiens) (UniProt P14416); assay: Dopamine D2 receptor (DRD2) small molecule agonists, cell-based qHTS assay (AID 1963594); also: nearly all actives have a fitted effect of over 35% in size
In short: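 HEK293 cells stably expressing human DRD2, pre-treated with PDE inhibitor Ro20-1724 (0.1 mM final) and compound 10 min at room temperature, then stimulated with NKH477 (200nM […]) for 30 min. cAMP read by HTRF (665/620 nm).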

[19] = biological target: Muscarinic acetylcholine receptor M1 (Homo sapiens) (UniProt P11229); assay: Cholinergic receptor muscarinic 1 (CHRM1) small molecule antagonists, cell-based qHTS assay (AID 1963588); also: nearly all actives have a fitted effect of over 40% in size
In short: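 CHRM1-CHO calcium-flux assay, antagonist mode. Cells were seeded 18 h, dye-loaded 1 h at 37 C and given compound for 5 min at RT, then acetylcholine was added at 50nM. FDSS fluorescence was read 3 min; 15 concentrations, three runs.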

[20] = biological target: 5-hydroxytryptamine receptor 2A (Homo sapiens) (UniProt P28223); assay: 5-hydroxytryptamine receptor 2A (HTR2A) small molecule agonists, cell-based qHTS assay (AID 1963587); also: nearly all actives have a fitted effect of over 30% in size
Sequence of 5-hydroxytryptamine receptor 2A (Homo sapiens) (P28223 whole entry, looked up): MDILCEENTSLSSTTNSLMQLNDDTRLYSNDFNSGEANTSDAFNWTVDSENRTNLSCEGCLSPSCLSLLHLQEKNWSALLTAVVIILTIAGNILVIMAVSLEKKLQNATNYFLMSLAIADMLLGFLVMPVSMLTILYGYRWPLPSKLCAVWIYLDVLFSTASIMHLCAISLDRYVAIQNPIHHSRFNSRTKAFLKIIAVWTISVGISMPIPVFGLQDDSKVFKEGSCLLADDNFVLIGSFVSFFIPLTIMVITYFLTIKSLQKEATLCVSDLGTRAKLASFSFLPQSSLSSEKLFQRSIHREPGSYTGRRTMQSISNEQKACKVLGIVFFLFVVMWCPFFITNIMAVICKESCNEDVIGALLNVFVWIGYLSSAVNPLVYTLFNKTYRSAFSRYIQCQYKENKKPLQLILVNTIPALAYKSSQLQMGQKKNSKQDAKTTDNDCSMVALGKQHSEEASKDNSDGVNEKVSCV
In short: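 CHO cells stably expressing human HTR2A, plated 18 h, loaded with calcium dye 1 h at 37 C. Agonist mode: compounds added and intracellular calcium fluorescence recorded kinetically for 2 min at 1 sec intervals.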

Measured: Potency

Cc1nccn1CC1CCc2c(c3ccccc3n2C)C1=O (configuration not stated)
inactive: [1] | [2] | [3] | [4] | [5] | [6] | [7] | [8] | [9] | [10] | [11] | [12] | [13] | [14]

COc1ccc(CCN(C)CCCC(C#N)(c2cc(OC)c(OC)c(OC)c2)C(C)C)cc1OC (configuration not stated)
inactive: [1] | [2] | [3] | [4] | [5] | [6] | [7] | [8] | [9] | [10] | [11] | [15] | [12] | [14] | [16]

CN(C)CCC[C@@]1(c2ccc(F)cc2)OCc2cc(C#N)ccc21
inactive: [1] | [2] | [3] | [4] | [5] | [6] | [7] | [8] | [9] | [10] | [11] | [12] | [13] | [14] | [17] | [18] | [16]

CCCCNc1ccc(C(=O)OCCN(C)C)cc1
inactive: [1] | [2] | [3] | [4] | [5] | [6] | [7] | [8] | [9] | [10] | [11] | [12] | [13] | [14] | [17] | [18] | [16]

COc1cc2c3cc1Oc1cc(ccc1O)C[C@@H]1c4c(cc(OC)c(O)c4Oc4ccc(cc4)C[C@@H]3N(C)CC2)CC[N+]1(C)C
inactive: [1] | [2] | [3] | [4] | [5] | [6] | [7] | [8] | [9] | [10] | [11] | [12] | [13] | [14] | [17] | [16]

CCCc1nn(C)c2c(=O)[nH]c(-c3cc(S(=O)(=O)N4CCN(C)CC4)ccc3OCC)nc12
inactive: [1] | [2] | [3] | [4] | [5] | [6] | [7] | [8] | [9] | [10] | [11] | [12] | [13] | [14] | [17] | [18] | [16]

Clc1cc(Cl)c(Cl)nc1Cl
inactive: [1] | [2] | [3] | [4] | [5] | [6] | [7] | [8] | [9] | [10] | [11] | [19] | [15] | [12] | [13] | [14] | [18] | [16]

CCn1cc(C(=O)O)c(=O)c2cc(F)c(N3CCNCC3)cc21
inactive: [1] | [2] | [3] | [4] | [5] | [6] | [7] | [8] | [9] | [10] | [11] | [12] | [13] | [14] | [17] | [18]

O=C(NCCN1CCOCC1)c1ccc(Cl)cc1
inactive: [1] | [2] | [3] | [4] | [5] | [6] | [7] | [8] | [9] | [10] | [11] | [12] | [13] | [14] | [17] | [18] | [16]

CCCCCCCCCCOC(C)=O
inactive: [1] | [2] | [3] | [4] | [5] | [6] | [7] | [8] | [9] | [10] | [11] | [19] | [15] | [12] | [13] | [14] | [17] | [16]

CNCc1ccccc1
inactive: [1] | [2] | [3] | [4] | [5] | [6] | [7] | [8] | [9] | [10] | [11] | [20] | [13] | [14] | [17] | [18] | [16]

[O-][n+]1cccc(/C(Cl)=N/OC[C@@H](O)CN2CCCCC2)c1
inactive: [1] | [2] | [3] | [4] | [5] | [6] | [7] | [8] | [9] | [10] | [11] | [20] | [12] | [13] | [14] | [18] | [16]

Cc1c(C)c2c(c(C)c1O)CC[C@@](C)(CCC[C@H](C)CCC[C@H](C)CCCC(C)C)O2
inactive: [1] | [2] | [3] | [4] | [5] | [6] | [7] | [8] | [9] | [10] | [11] | [12] | [13] | [14] | [17] | [18] | [16]

Cc1ccccc1N1CCN(CCc2nnc3n2CCCC3)CC1
inactive: [1] | [2] | [3] | [4] | [5] | [6] | [7] | [8] | [9] | [10] | [11] | [12] | [13] | [14] | [17] | [18]
